# Reference: ChEMBL document CHEMBL4513135, “CO-ADD screening of IQOG CSIS (Spain) compounds”
# Where “and” joins values, the source holds several entries; their conditions need not be identical. Equal entries are not always repeated. Potency and affinity values are given separately.
# Experiments:
# Staphylococcus aureus = conditions: Concentration 32 ug.mL-1, ASSAY_TEST Inhibition of Bacterial Growth, detection method Absorption (OD600), MEDIA CAMHB, plate type 384well, NBS, CORNING #3640, time 18 hr
# Escherichia coli = conditions: Concentration 32 ug.mL-1, ASSAY_TEST Inhibition of Bacterial Growth, detection method Absorption (OD600), MEDIA CAMHB, plate type 384well, NBS, CORNING #3640, time 18 hr
compound,measurement,setting,value
Cn1c(C(=O)O)cc2ccccc21,Inhibition,Staphylococcus aureus,7.02%
same,Inhibition,Escherichia coli,5.49%
N#CC1(Br)C(=NBr)Oc2c(ccc3ccccc23)C1c1ccc([N+](=O)[O-])cc1 (stereo not given),Inhibition,Staphylococcus aureus,36.89%
same,Inhibition,Escherichia coli,-19.6%
C#CCNc1nc(Cl)c(C#N)c(-c2ccccc2)c1C#N,Inhibition,Staphylococcus aureus,4.06%
same,Inhibition,Escherichia coli,10.8%
CC(C)C(=O)N/N=C/c1c[nH]c2ccccc12,Inhibition,Staphylococcus aureus,10.48%
same,Inhibition,Escherichia coli,9.69%
C#CC[n+]1ccccc1N.[Br-],Inhibition,Staphylococcus aureus,6.4%
same,Inhibition,Escherichia coli,12.69%
O=C(N/N=C/c1ccc(Cl)cc1)c1cc2ccccc2[nH]1,Inhibition,Staphylococcus aureus,1.43%
same,Inhibition,Escherichia coli,20.07%
C=C1CNc2c(C#N)c(-c3ccccc3)c(C#N)c(=N)n21,Inhibition,Staphylococcus aureus,17.65%
same,Inhibition,Escherichia coli,-9.94%
COc1ccc2c(c1)cc(CN)n2C,Inhibition,Staphylococcus aureus,13.26%
same,Inhibition,Escherichia coli,5.66%
Nc1c2c(nc3c1C(c1ccc([N+](=O)[O-])cc1)c1c(ccc4ccccc14)O3)CCCC2 (stereo not given),Inhibition,Staphylococcus aureus,18.24%
same,Inhibition,Escherichia coli,7.89%
N#CC1(Br)C(=N)Oc2ccc3ccccc3c2C1c1ccccc1 (stereo not given),Inhibition,Staphylococcus aureus; 32 ug/mL,27.29% and 36.87%
same,Inhibition,Escherichia coli; 32 ug/mL,-8.37% and -7.39%
COc1cccc(C2c3c(ccc4ccccc34)OC(=N)C2(Br)C#N)c1 (stereo not given),Inhibition,Escherichia coli; 32 ug/mL,-22.74% and -4.85%
O=C(Cc1c[nH]c2ccccc12)NN=Cc1ccccc1,Inhibition,Staphylococcus aureus,3.3%
same,Inhibition,Escherichia coli,-3.03%
N#C/C(=C\c1ccccc1)C(=O)c1ccccc1,Inhibition,Staphylococcus aureus,10.5%
same,Inhibition,Escherichia coli,8.34%
O=C(N[C@H]1CC[C@H](O)CC1)c1ccccc1,Inhibition,Staphylococcus aureus,23.34%
same,Inhibition,Escherichia coli,-10.8%
O=Cc1c(-c2ccc(Br)cc2)nc2ccccn12,Inhibition,Staphylococcus aureus,3.95%
same,Inhibition,Escherichia coli,9.28%
COc1ccc2c(c1)cc(CN(C)C)n2C,Inhibition,Staphylococcus aureus,-0.93%
same,Inhibition,Escherichia coli,-1.4%
CC(=O)/C=C/C1CCN(Cc2ccccc2)CC1,Inhibition,Staphylococcus aureus,28.47%
same,Inhibition,Escherichia coli,-12.86%
CCOC(=O)C1=C(C)OC(N)=C(C#N)C1c1ccncc1 (stereo not given),Inhibition,Staphylococcus aureus,26.79%
same,Inhibition,Escherichia coli,-33.19%
COc1ccc(C2C(C#N)=C(N)Oc3c2ccc2ccccc32)cc1OC (stereo not given),Inhibition,Escherichia coli,-16.13%
c1ccc(Cn2ccc3ccccc32)cc1,Inhibition,Staphylococcus aureus,7.36%
same,Inhibition,Escherichia coli,11.73%
COc1cc(C2c3c(nc4c(c3N)CCC4)Oc3ccc4ccccc4c32)ccc1O (stereo not given),Inhibition,Staphylococcus aureus,11.79%
same,Inhibition,Escherichia coli,11.06%
O=C(NNCCc1ccccc1)c1cc2ccccc2[nH]1,Inhibition,Staphylococcus aureus,-6.37%
same,Inhibition,Escherichia coli,-5.83%
Cl.N#Cc1c(N)nc(NCCO)c(C#N)c1-c1ccccc1,Inhibition,Staphylococcus aureus,32.81%
same,Inhibition,Escherichia coli,-7.39%
COc1ccc(C2C(C#N)=C(N)Oc3c2ccc2ccccc32)c(OC)c1 (stereo not given),Inhibition,Staphylococcus aureus,5.1%
same,Inhibition,Escherichia coli,0.79%
N#Cc1c(-c2cccc([N+](=O)[O-])c2)c2ccc3ccccc3c2oc1=O,Inhibition,Escherichia coli; 32 ug/mL,-5.38% and -17.97% and -15.63%
N#CC1=C(N)Oc2c(ccc3ccccc23)C1c1c(Cl)cccc1Cl (stereo not given),Inhibition,Staphylococcus aureus,8.27%
same,Inhibition,Escherichia coli,6.46%
N#Cc1cc(C#N)c(Cl)nc1Cl,Inhibition,Staphylococcus aureus,15.28%
same,Inhibition,Escherichia coli,-15.75%
N#CC1(Br)C(=NBr)Oc2ccc3ccccc3c2C1c1cccc([N+](=O)[O-])c1 (stereo not given),Inhibition,Staphylococcus aureus,29.27%
same,Inhibition,Escherichia coli,-20.79%
CCOC(=O)c1c(C)nc(NCC2CCN(Cc3ccccc3)CC2)c(C#N)c1-c1ccccc1,Inhibition,Staphylococcus aureus,24.62%
same,Inhibition,Escherichia coli,-10.38%
CCOC(=O)c1c(C)nc(NC2CCN(Cc3ccccc3)CC2)c(C#N)c1-c1ccccc1,Inhibition,Staphylococcus aureus,43.62%
same,Inhibition,Escherichia coli,-5.95%
O=C(N/N=C/c1c[nH]c2ccccc12)C(c1ccccc1)c1ccccc1,Inhibition,Staphylococcus aureus,7.26%
same,Inhibition,Escherichia coli,7.64%
CCOc1nc(N)c(C#N)cc1C#N,Inhibition,Staphylococcus aureus,33.34%
same,Inhibition,Escherichia coli,-14.2%
COc1ccc(-c2cc(-c3cc4ccc(OC)cc4nc3Cl)cc(=O)[nH]2)cc1,Inhibition,Staphylococcus aureus,18.65%
same,Inhibition,Escherichia coli,-13.67%
C#CCN(C)c1nc(N)c(C#N)cc1C#N,Inhibition,Escherichia coli; 32 ug/mL,-6.57% and -4.54%
C#CCNc1nc(NC2CCN(Cc3ccccc3)CC2)c(C#N)cc1C#N.Cl,Inhibition,Staphylococcus aureus,-1.55%
same,Inhibition,Escherichia coli,-6.24%
N#Cc1c(N)nc(O)c(C#N)c1-c1ccccc1,Inhibition,Staphylococcus aureus,4.47%
same,Inhibition,Escherichia coli,-25.59%
NOC(=O)C1CCN(Cc2ccccc2)CC1,Inhibition,Staphylococcus aureus,21.2%
same,Inhibition,Escherichia coli,1.52%
Cc1cnc2ccc(Br)cn12,Inhibition,Staphylococcus aureus,2.9%
same,Inhibition,Escherichia coli,6.35%
CCOC(=O)c1cc(C#N)c(N)nc1C,Inhibition,Staphylococcus aureus,8.2%
same,Inhibition,Escherichia coli,-11.35%
CCOC(N)=CC#N,Inhibition,Staphylococcus aureus,-2.54%
same,Inhibition,Escherichia coli,11.63%
Nc1c2c(nc3c1C(c1ccc(O)cc1)c1c(ccc4ccccc14)O3)CCCC2 (stereo not given),Inhibition,Staphylococcus aureus,9.54%
same,Inhibition,Escherichia coli,9.35%
C#CCN(C)c1nc(Cl)c(C#N)c(-c2ccccc2)c1C#N,Inhibition,Staphylococcus aureus,13.59%
same,Inhibition,Escherichia coli,-10.42%
